PubChem BioAssay (NCATS)
Records with an inconclusive call do not appear. Unless noted, calls come from the whole dose curve; as a rule, active = well fitted curve in either direction with a large enough effect (not every such curve was filed as active); inconclusive = small, poorly fitted or top-dose-only effect, or another doubt; inactive = flat fitted curve, though single readings scatter.

Key:
[1] = AP1 Signaling Pathway (AID 357); conditions: ME-180 AP-1-bla reporter, EGF-induced, beta-lactamase ratio, 5 h; at 17.2 µM (top of the series) unless noted; note: % is set by controls: 0 for no effect and ±100 for the full control effect
Summary of the method: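 AP-1-bla ME-180 cells with beta-lactamase reporter under AP-1 response element, stimulated with EC50 EGF; compounds titrated, 5 hours at 37 degrees Celsius. CCF4 read at 460/530 nm ratio; positive and negative modulators judged by AC50.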

[2] = NFAT Signaling Pathway (AID 444); conditions: Jurkat NFAT-bla M1, carbachol, beta-lactamase ratio, 5 h; at 17.2 µM (top of the series) unless noted;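 note: carbachol stimulus at about its EC50 of 1 µM final; % is set by controls: 0 for no effect and ±100 for the full control effect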
Summary of the method: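 Jurkat cells with NFAT-driven β-lactamase reporter and co-expressed M1 receptor, stimulated with carbachol (final 1 uM, ~EC50), compound titration, 5 h at 37 °C. CCF4 loaded 1 h at RT; 460/530 nm ratio gave %activity and AC50.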

[3] = Stat Signaling Pathway (AID 446); conditions: ME-180 SIE beta-lactamase reporter, IL-6 stimulated, 5 h; at 17.2 µM (top of the series) unless noted;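 note: ME-180 cervical cancer cells given 40 pM IL-6 alongside compound; SIE-controlled beta-lactamase reporter measured as 460/530 nm FRET emission ratio; % is set by controls: 0 for no effect and ±100 for the full control effect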
Summary of the method: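 ME-180 SIE-bla cells; overnight plating; cpd + IL-6 40 pM, 5 h, 37 C; LiveBLAzer 2.5 h RT; 460/530 nm emission ratio. Normalized to 300 pM IL-6 and 125 nM JAK inhibitor controls.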

[4] = molecular target: Glucocorticoid receptor (Homo sapiens) (UniProt P04150); test: GR-GFP Redistribution (AID 450;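 active = compounds whose dose series gives a full or clear partial fitted curve of increased nuclear translocation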; note: potency is the fitted concentration of half-maximal effect)
Sequence of Glucocorticoid receptor (Homo sapiens) (P04150 whole entry, looked up): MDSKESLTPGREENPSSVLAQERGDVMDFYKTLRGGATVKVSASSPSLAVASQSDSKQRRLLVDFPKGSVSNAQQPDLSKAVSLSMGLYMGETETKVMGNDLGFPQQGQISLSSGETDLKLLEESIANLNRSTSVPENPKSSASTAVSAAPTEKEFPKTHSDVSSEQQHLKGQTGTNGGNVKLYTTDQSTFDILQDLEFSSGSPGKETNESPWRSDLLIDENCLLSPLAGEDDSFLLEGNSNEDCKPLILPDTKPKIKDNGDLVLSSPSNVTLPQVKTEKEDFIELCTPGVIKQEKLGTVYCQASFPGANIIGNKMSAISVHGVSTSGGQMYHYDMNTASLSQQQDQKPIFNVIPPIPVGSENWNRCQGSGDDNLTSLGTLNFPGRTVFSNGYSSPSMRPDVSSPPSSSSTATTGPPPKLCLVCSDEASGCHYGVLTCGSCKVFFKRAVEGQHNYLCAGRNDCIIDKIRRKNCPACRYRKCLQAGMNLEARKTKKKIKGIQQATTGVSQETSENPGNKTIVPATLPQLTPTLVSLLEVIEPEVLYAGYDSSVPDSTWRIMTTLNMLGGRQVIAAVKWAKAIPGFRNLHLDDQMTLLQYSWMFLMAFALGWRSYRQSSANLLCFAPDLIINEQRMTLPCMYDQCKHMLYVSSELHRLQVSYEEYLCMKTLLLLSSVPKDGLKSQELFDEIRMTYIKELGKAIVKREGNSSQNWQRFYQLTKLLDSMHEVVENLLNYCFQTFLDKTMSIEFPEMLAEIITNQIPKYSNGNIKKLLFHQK

CCOC(=O)c1ccc(NC(=O)CCC(CC)C(=O)O)cc1 (stereo not given)
inactive: activity change, negative = inhibition [1] -2.51% | activity change, negative = inhibition [2] -11.6% | activity, negative = inhibition [3] 3.77% | Potency [4] > 20.6 µM

CCCCc1nc(N2CCOCC2)c(C#N)c2c1COC(C)(C)C2
inactive: activity change, negative = inhibition [1] -27.7% | activity change, negative = inhibition [2] 16.6% | activity, negative = inhibition [3] -1.34% | Potency [4] > 20.6 µM

CCn1c(SCC(=O)O)nc2sc3c(c2c1=O)CCC3
inactive: activity change, negative = inhibition [1] 5.13% | activity change, negative = inhibition [2] -8.87% | activity, negative = inhibition [3] -5.86% | Potency [4] > 20.6 µM

CCOC(=O)c1cc2c(=O)n3cccc(C)c3nc2n(Cc2cccnc2)c1=N
inactive: activity change, negative = inhibition [1] 13.7% | activity change, negative = inhibition [2] -26.5% | activity, negative = inhibition [3] 12% | Potency [4] > 20.6 µM

CCOC(=O)c1[nH]c2cc3c(cc2c1NC(=O)CN1CCC(C)CC1)OCO3
inactive: activity change, negative = inhibition [1] -11.2% | activity change, negative = inhibition [2] 3.83% | activity, negative = inhibition [3] -3.19% | Potency [4] > 20.6 µM

COc1ccc(C(=O)Cn2c(N3CCCCC3)nc3c2c(=O)n(C)c(=O)n3C)cc1OC
inactive: activity change, negative = inhibition [1] 14.7% | activity change, negative = inhibition [2] 21% | activity, negative = inhibition [3] -0.755% | Potency [4] > 20.6 µM

CCOC(=O)c1c(CN2CCN(CCO)CC2)n(C)c2cc(Br)c(OC)cc12
inactive: activity change, negative = inhibition [1] 19.8% | activity change, negative = inhibition [2] 29.2% | activity, negative = inhibition [3] -13.7% | Potency [4] > 20.6 µM

CCCCCCOc1ccc(N2C(=O)CC(N3CCN(C(=O)c4ccco4)CC3)C2=O)cc1 (stereo not given)
inactive: activity change, negative = inhibition [1] -1.51% | activity change, negative = inhibition [2] 13.8% | activity, negative = inhibition [3] -13.2% | Potency [4] > 20.6 µM

C=C(c1ccc(OCCO)cc1)c1ccc(OCCO)cc1
inactive: activity change, negative = inhibition [1] -5.64% | activity change, negative = inhibition [2] -1.3% | activity, negative = inhibition [3] -3.23% | Potency [4] > 20.6 µM

CCCNC(=O)N(C)c1nncnc1C(=O)NC
inactive: activity change, negative = inhibition [1] -9.23% | activity change, negative = inhibition [2] 2.36% | activity, negative = inhibition [3] -3.2% | Potency [4] > 20.6 µM

c1ccc(C2=Nn3c(nnc3-c3ccccn3)SC2)cc1
inactive: activity change, negative = inhibition [1] -4.27% | activity change, negative = inhibition [2] -8.45% | activity, negative = inhibition [3] 5.46% | Potency [4] > 20.6 µM

Cc1cccc(N2C(=O)CC(N3CCN(Cc4ccc(Cl)cc4)CC3)C2=O)c1 (stereo not given)
inactive: activity change, negative = inhibition [1] 1.23% | activity change, negative = inhibition [2] 6.12% | activity, negative = inhibition [3] 1.94% | Potency [4] > 20.6 µM

Cc1c(C(=O)O)c(=S)sn1CCOc1ccccc1
inactive: activity change, negative = inhibition [1] -0.1% | activity change, negative = inhibition [2] 10.4% | activity, negative = inhibition [3] 5.37% | Potency [4] > 20.6 µM

Cc1cc(CCC(=O)O)c(C)cc1CCC(=O)O
inactive: activity change, negative = inhibition [1] 14.2% | activity change, negative = inhibition [2] 2.85% | activity, negative = inhibition [3] 7.37% | Potency [4] > 20.6 µM

CC(=O)NCCCCCCNC(C)=O
inactive: activity change, negative = inhibition [1] 10.3% | activity change, negative = inhibition [2] -0.404% | activity, negative = inhibition [3] 2.41% | Potency [4] > 20.6 µM

CCOC(=O)C(C)c1nc2ccccc2[nH]c1=O (stereo not given)
inactive: activity change, negative = inhibition [1] 3.01% | activity change, negative = inhibition [2] -0.784% | activity, negative = inhibition [3] 4.12% | Potency [4] > 20.6 µM

CC(C)c1nc(N2CCOCC2)c(C#N)c2c1CCC2
inactive: activity change, negative = inhibition [1] -24.1% | activity change, negative = inhibition [2] -23.6% | activity, negative = inhibition [3] -8.37% | Potency [4] > 20.6 µM

c1ccc(OCc2nn3c(-c4cccnc4)nnc3s2)cc1
inactive: activity change, negative = inhibition [1] -6.61% | activity change, negative = inhibition [2] 2.29% | activity, negative = inhibition [3] -4.47% | Potency [4] > 20.6 µM

Cc1c(Cl)cccc1N1C(=O)C2ON(c3ccccc3)C(c3cccnc3)C2C1=O (stereo not given)
inactive: activity change, negative = inhibition [1] 4.21% | activity change, negative = inhibition [2] 0.827% | activity, negative = inhibition [3] 0.542% | Potency [4] > 20.6 µM

Cn1c(=O)c2c(nc(N3CCC(C(N)=O)CC3)n2CCSc2nc3ccccc3s2)n(C)c1=O
inactive: activity change, negative = inhibition [1] -0.203% | activity change, negative = inhibition [2] -5.54% | activity, negative = inhibition [3] 1.48% | Potency [4] > 20.6 µM

NC(=O)c1ccccc1OCCOCCOCCOc1ccccc1C(N)=O
inactive: activity change, negative = inhibition [1] -9.33% | activity change, negative = inhibition [2] -4.35% | activity, negative = inhibition [3] -0.51% | Potency [4] > 20.6 µM

Cc1ccc2c(=O)c(CN(C)C3CCN(C)CC3)c(C)[nH]c2c1C
inactive: activity change, negative = inhibition [1] 0.184% | activity change, negative = inhibition [2] -6.29% | activity, negative = inhibition [3] 5.33% | Potency [4] > 20.6 µM

CCOC(=O)CCc1c(C)c(C#N)c2nc3ccccc3n2c1-n1ccnc1
inactive: activity change, negative = inhibition [1] -6.27% | activity change, negative = inhibition [2] 10% | activity, negative = inhibition [3] 14.7% | Potency [4] > 20.6 µM

Cc1cccc(COc2ccc(/C(O)=C3\C(=O)C(=O)N(CCN(C)C)C3c3ccncc3)cc2)c1 (stereo not given)
inactive: activity change, negative = inhibition [1] 4.68% | activity change, negative = inhibition [2] 13.1% | activity, negative = inhibition [3] 2.96% | Potency [4] > 20.6 µM

CCOc1cccc(-c2nnc3sc(-c4ccco4)nn23)c1
inactive: activity change, negative = inhibition [1] -1.16% | activity change, negative = inhibition [2] 18.2% | activity, negative = inhibition [3] -18.8% | Potency [4] > 20.6 µM
